Experimental data reported in PubChem BioAssay (NCI).
Values joined by “and” are separate entries in the source; they are usually repeats but may differ in a detail not shown here. Identical values can stand only once. About 79,000 compounds went through this panel and 15% of them were active in at least one assay; those are over-represented in the sample as a whole. Where a structure was tested more than once in an assay, its records may differ in their call. Active and inactive are the calls of the source. No stated cut-off is given here; in the data, active means growth inhibition above about 70%; inactive means the rest.

Columns and labels:
[1] = NCI Yeast Anticancer Drug Screen. Data for the rad52 strain (AID 147);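 further: 0% = growth of vehicle-treated control cultures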; settings: S. cerevisiae rad52 mutant growth inhibition, stronger effect = higher value
Procedure, shortened: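 DNA repair-defective yeast; compound exposure; growth scored against vehicle controls.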

[2] = NCI Yeast Anticancer Drug Screen. Data for the wt1 strain (AID 149);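 further: 0% = growth of vehicle-treated wt1 cultures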; settings: S. cerevisiae wt1 strain (SPY 50644) growth inhibition, stronger effect = higher value
Procedure, shortened: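 Using yeast strain wt1, compound-induced growth inhibition was determined against vehicle-treated cultures.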

[3] = NCI Yeast Anticancer Drug Screen. Data for the rad50EPP+ strain (AID 151);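 further: 0% = growth of vehicle-treated control cultures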; settings: S. cerevisiae rad50 mutant strain, stronger effect = higher value
Procedure, shortened: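 rad50EPP+ yeast treated with test compounds. Readout: growth vs vehicle control.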

[4] = NCI Yeast Anticancer Drug Screen. Data for the mgt1 strain (AID 153); settings: S. cerevisiae mgt1 mutant growth inhibition, stronger effect = higher value
Procedure, shortened: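 Growth inhibition relative to vehicle controls was scored for the mgt1 yeast strain after compound exposure.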

[5] = NCI Yeast Anticancer Drug Screen. Data for the rad50 strain (AID 155);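 further: 0% = growth of vehicle-only cultures of the same strain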; settings: S. cerevisiae rad50 strain growth inhibition, stronger effect = higher value
Procedure, shortened: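 Relative growth inhibition (compound vs vehicle) was measured in yeast with a defined repair-gene alteration.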

[6] = NCI Yeast Anticancer Drug Screen. Data for the mec2-1 strain (AID 157); settings: S. cerevisiae mec2-1 strain, stronger effect = higher value
Procedure, shortened: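 Growth inhibition is read against vehicle-treated controls after compound exposure of the mec2-1 yeast strain, which is defective in DNA damage repair or cell cycle control.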

[7] = NCI Yeast Anticancer Drug Screen. Data for the rad14 strain (AID 159);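 further: 0% = growth of vehicle-treated control cultures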; settings: S. cerevisiae rad14 strain growth inhibition, stronger effect = higher value
Procedure, shortened: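 Screen for anticancer potential: a yeast strain altered in DNA damage repair is grown with compound, and reduced growth is quantified against vehicle controls.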

[8] = NCI Yeast Anticancer Drug Screen. Data for the sgs1 mgt1 strain (AID 161);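 further: 0% = growth of cultures given vehicle only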; settings: S. cerevisiae sgs1 mgt1 strain, stronger effect = higher value
Procedure, shortened: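 This yeast growth screen uses a strain with defined DNA-repair lesions; compound-treated growth is compared with vehicle-treated growth.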

[9] = NCI Yeast Anticancer Drug Screen. Data for the CLN2oe strain (AID 163);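 further: 0% = growth of vehicle-only control cultures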; settings: S. cerevisiae CLN2oe strain, stronger effect = higher value
Procedure, shortened: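 Compound-treated yeast; growth vs vehicle ctrl = % inhibition. Genetically altered strain (cell-cycle control).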

[10] = NCI Yeast Anticancer Drug Screen. Data for the cln2 rad14 strain (AID 165);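 further: 0% = growth equal to vehicle treated cultures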; settings: S. cerevisiae cln2 rad14 strain, stronger effect = higher value
Procedure, shortened: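 Growth inhibition, relative to vehicle-treated controls, is the read-out. The test organism is a yeast strain with defined genetic alterations, cln2 rad14.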

[11] = NCI Yeast Anticancer Drug Screen. Data for the bub3 strain (AID 167); settings: S. cerevisiae bub3 mutant strain, stronger effect = higher value
Procedure, shortened: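 Screening used yeast with an engineered genetic alteration affecting cell cycle control. Compound-exposed cultures were compared with vehicle cultures, and reduced growth was taken as inhibition.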

[12] = NCI Yeast Anticancer Drug Screen. Data for the wt2 strain (AID 169);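 further: 0% = growth of vehicle-treated yeast cultures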; settings: S. cerevisiae wt2 strain growth inhibition, stronger effect = higher value
Procedure, shortened: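 Compound exposure of yeast; growth compared with vehicle controls; inhibition reported.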

[13] = NCI Yeast Anticancer Drug Screen. Data for the mlh1 strain (AID 171);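 further: 0% = growth of vehicle-treated control cultures of the same strain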; settings: S. cerevisiae mlh1 strain growth inhibition, stronger effect = higher value
Procedure, shortened: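 Compounds are applied to a genetically altered yeast strain, and its growth is compared with that of vehicle-treated cultures to give percent inhibition.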

[14] = NCI Yeast Anticancer Drug Screen. Data for the sgs1 strain (AID 173);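 further: 0% = growth of vehicle-only control cultures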; settings: S. cerevisiae sgs1 mutant, stronger effect = higher value
Procedure, shortened: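 Compounds applied to genetically altered yeast; growth compared with vehicle-treated cultures to give % inhibition.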

[15] = NCI Yeast Anticancer Drug Screen. Data for the mlh1 rad18 strain (AID 175); settings: S. cerevisiae mlh1 rad18 strain growth inhibition, stronger effect = higher value
Procedure, shortened: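 Cells of a genetically altered yeast strain, deficient in DNA damage repair, were treated with compound. Their growth was then compared with that of vehicle-treated cultures to give inhibition.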

[16] = NCI Yeast Anticancer Drug Screen. Data for the rad18 strain (AID 177); settings: S. cerevisiae rad18 mutant growth inhibition, stronger effect = higher value
Procedure, shortened: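 Compounds are applied to a repair-deficient yeast strain, and growth is compared with that of vehicle-treated cultures to give percent inhibition.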

[17] = at 5.0 µM (retest, dose inferred, filed as 0.5)
[18] = at 50.0 µM (retest, dose inferred, filed as 5.0)

Measured: growth inhibition

CS(=O)(=O)OCCN(CCOS(C)(=O)=O)c1ccc(C=Nc2ccc(-c3csc(COc4ccccc4)n3)cc2)cc1
active: [1]; at 11.0 µM 76% | [1]; at 33.0 µM 96% | [1]; at 100.0 µM 93% | [2]; at 33.0 µM 90% | [2]; at 100.0 µM 91% | [3]; at 33.0 µM 94% | [3]; at 100.0 µM 93% | [4]; at 33.0 µM 90% | [4]; at 100.0 µM 91% | [5]; at 33.0 µM 93% | [5]; [18] 95% and 96% | [5]; at 50.0 µM 97% | [5]; at 100.0 µM 91% | [6]; at 33.0 µM 93% | [6]; [18] 96% | [6]; at 50.0 µM 98.2% | [6]; at 100.0 µM 91% | [7]; at 33.0 µM 95% | [7]; at 100.0 µM 94% | [8]; at 50.0 µM 84.8% and 97.7% | [9]; at 33.0 µM 93% | [9]; at 100.0 µM 90% | [10]; at 50.0 µM 85.3% and 95.8% | [11]; at 33.0 µM 91% | [11]; at 50.0 µM 84.5% and 96.2% | [11]; at 100.0 µM 88% | [12]; at 33.0 µM 92% | [12]; at 100.0 µM 91% | [13]; at 33.0 µM 94% | [13]; at 100.0 µM 92% | [14]; at 33.0 µM 93% | [14]; at 100.0 µM 92% | [15]; [18] 95% and 97% | [15]; at 50.0 µM 97.2%
81% (active) and 65% (inactive): [15]; [17]
-64% (inactive) and 98% (active): [8]; [18]
-80% (inactive) and 96% (active): [10]; [18]
-73% (inactive) and 96% (active): [11]; [18]
inactive: [1]; at 1.2 µM 15% | [1]; at 3.7 µM 29% | [2]; at 1.2 µM -30% | [2]; at 3.7 µM -33% | [2]; at 11.0 µM -8% | [3]; at 1.2 µM -2% | [3]; at 3.7 µM -11% | [3]; at 11.0 µM 49% | [4]; at 1.2 µM -22% | [4]; at 3.7 µM -16% | [4]; at 11.0 µM 23% | [5]; at 1.2 µM -29% | [5]; at 3.7 µM -5% | [5]; [17] 44% and 40% | [5]; at 11.0 µM 63% | [6]; at 1.2 µM -46% | [6]; at 3.7 µM -18% | [6]; [17] 33% and 34% | [6]; at 11.0 µM 41% | [7]; at 1.2 µM -25% | [7]; at 3.7 µM 14% | [7]; at 11.0 µM 59% | [8]; [17] -12% and 26% | [9]; at 1.2 µM 1% | [9]; at 3.7 µM 4% | [9]; at 11.0 µM 45% | [10]; [17] -2% and 25% | [11]; at 1.2 µM -36% | [11]; at 3.7 µM -16% | [11]; [17] -4% and 19% | [11]; at 11.0 µM 47% | [12]; at 1.2 µM -4% | [12]; at 3.7 µM 11% | [12]; at 11.0 µM 54% | [13]; at 1.2 µM -24% | [13]; at 3.7 µM -17% | [13]; at 11.0 µM 42% | [14]; at 1.2 µM 11% | [14]; at 3.7 µM 14% | [14]; at 11.0 µM 64%

COC(=O)CCC(NC(=S)N/N=C(\C)c1ccccn1)C(=O)OC (stereo unspecified)
inactive: [1]; at 1.2 µM -21% | [1]; at 3.7 µM -27% | [1]; at 11.0 µM 1% | [1]; at 33.0 µM 61% | [2]; at 1.2 µM -10% | [2]; at 3.7 µM -22% | [2]; at 11.0 µM 2% | [2]; at 33.0 µM 47% | [3]; at 1.2 µM 6% | [3]; at 3.7 µM -5% | [3]; at 11.0 µM 2% | [3]; at 33.0 µM 18% | [3]; at 100.0 µM 34% | [4]; at 1.2 µM 14% | [4]; at 3.7 µM 6% | [4]; at 11.0 µM 28% | [4]; at 33.0 µM 64% | [5]; at 1.2 µM 8% | [5]; at 3.7 µM 3% | [5]; [17] 34% | [5]; at 11.0 µM 26% | [6]; at 1.2 µM -11% | [6]; at 3.7 µM -7% | [6]; [17] 9% | [6]; at 11.0 µM 12% | [6]; at 33.0 µM 57% | [7]; at 1.2 µM 2% | [7]; at 3.7 µM -3% | [7]; at 11.0 µM 21% | [7]; at 33.0 µM 69% | [8]; [17] 7% | [9]; at 1.2 µM 7% | [9]; at 3.7 µM 2% | [9]; at 11.0 µM 18% | [9]; at 33.0 µM 62% | [10]; [17] -5% | [11]; at 1.2 µM 24% | [11]; at 3.7 µM 28% | [11]; [17] 22% | [11]; at 11.0 µM 32% | [12]; at 1.2 µM -37% | [12]; at 3.7 µM -29% | [12]; at 11.0 µM -3% | [12]; at 33.0 µM 51% | [13]; at 1.2 µM 20% | [13]; at 3.7 µM 2% | [13]; at 11.0 µM 23% | [13]; at 33.0 µM 62% | [14]; at 1.2 µM -14% | [14]; at 3.7 µM -15% | [14]; at 11.0 µM 20% | [14]; at 33.0 µM 67% | [15]; [17] -13% | [16]; at 1.2 µM -16% | [16]; at 3.7 µM -27% | [16]; at 11.0 µM 10%
active: [1]; at 100.0 µM 90% | [2]; at 100.0 µM 85% | [4]; at 100.0 µM 91% | [5]; at 33.0 µM 72% | [5]; [18] 79% | [5]; at 50.0 µM 77.5% | [5]; at 100.0 µM 93% | [6]; [18] 78% | [6]; at 50.0 µM 77.5% | [6]; at 100.0 µM 90% | [7]; at 100.0 µM 92% | [8]; [18] 80% | [8]; at 50.0 µM 82.8% | [9]; at 100.0 µM 88% | [10]; [18] 82% | [10]; at 50.0 µM 83% | [11]; at 33.0 µM 77% | [11]; [18] 84% | [11]; at 50.0 µM 81.3% | [11]; at 100.0 µM 93% | [12]; at 100.0 µM 87% | [13]; at 100.0 µM 92% | [14]; at 100.0 µM 92% | [15]; [18] 79% | [15]; at 50.0 µM 75.5% | [16]; at 33.0 µM 70% | [16]; at 100.0 µM 91%
